Assay results: the supplement of paper PMC6555819

What was measured:
Experiment in all cases: PBM binding z-score (relative to random genomic background probes); higher = stronger binding; sequences stand for … in GC…GCGATTGACAGCGTAGAATGAAGG
[1] = system: PPARg:RXRa DBDmut IVT, anti-RXR (DBD mutation: RXRa K156A/R161A, NR concentration 270 nM, RXRa partner concentration 90 nM)
Procedure, shortened: (§1)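 Binding z-scores take random background probes as their reference. They come from custom Agilent 4×180K protein-binding microarrays incubated 1 h with ligand-free nuclear receptor dimers, with antibodies against each partner (one per run) detecting binding. Scanned fluorescence was regression-normalized.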

[2] = system: PPARg:RXRa IVT, anti-PPARg (NR concentration 270 nM, RXRa partner concentration 90 nM)
Procedure, shortened: as §1

[3] = system: PPARg DBDmut:RXRa IVT, anti-PPARg (DBD mutation: PPARg1 K132A/R137A, NR concentration 270 nM, RXRa partner concentration 90 nM)
Procedure, shortened: as §1

[4] = system: PPARg DBDmut IVT, anti-PPARg (DBD mutation: PPARg1 K132A/R137A, NR concentration 270 nM)
Procedure, shortened: as §1

[5] = system: PPARg homodimer (NR concentration 180 nM)
Procedure, shortened: as §1

[6] = system: PXR:RXRa (NR concentration 270 nM, RXRa partner concentration 90 nM)
Procedure, shortened: as §1

[7] = system: PXR homodimer (NR concentration 270 nM)
Procedure, shortened: as §1

[8] = system: RARa:RXR (NR concentration 270 nM, RXRa partner concentration 90 nM)
Procedure, shortened: as §1

[9] = system: RARa homodimer (NR concentration 270 nM)
Procedure, shortened: as §1

[10] = system: RARb:RXRa (NR concentration 270 nM, RXRa partner concentration 90 nM)
Procedure, shortened: as §1

[11] = system: RARb homodimer (NR concentration 270 nM)
Procedure, shortened: as §1

[12] = system: RARg:RXRa (NR concentration 270 nM, RXRa partner concentration 90 nM)
Procedure, shortened: as §1

[13] = system: RARg homodimer (NR concentration 270 nM)
Procedure, shortened: as §1

[14] = system: RXRa DBDmut IVT, anti-RXR (DBD mutation: RXRa K156A/R161A, NR concentration 90 nM)
Procedure, shortened: as §1

[15] = system: RXRa homodimer (NR concentration 180 nM)
Procedure, shortened: as §1

[16] = system: THRa:RXRa (NR concentration 90 nM, RXRa partner concentration 90 nM)
Procedure, shortened: as §1

[17] = system: THRa homodimer (NR concentration 90 nM)
Procedure, shortened: as §1

[18] = system: VDR homodimer (NR concentration 270 nM)
Procedure, shortened: as §1

Sequence	PBM binding z-score [1]	PBM binding z-score [2]	PBM binding z-score [3]	PBM binding z-score [4]	PBM binding z-score [5]	PBM binding z-score [6]	PBM binding z-score [7]	PBM binding z-score [8]	PBM binding z-score [9]	PBM binding z-score [10]	PBM binding z-score [11]	PBM binding z-score [12]	PBM binding z-score [13]	PBM binding z-score [14]	PBM binding z-score [15]	PBM binding z-score [16]	PBM binding z-score [17]	PBM binding z-score [18]
TCATATAGGTACACAGGTGAAAGTCCGTAAGTTA	3.06	2.34	0.518	0.496	1.23	1	0.981	0.908	1.26	0.943	1.25	0.77	0.513	2.06	1.27	0.937	0.627	1.07
CTCGAAAGGACGTGCTCAGGTGAGTATACCAAAC	-0.218	-0.388	-0.653	-0.179	-0.0329	-0.345	-0.1	0.0274	-0.22	0.749	0.589	0.291	0.547	0.19	-0.118	1.17	0.542	-0.391
TCTAGTTGGTCACGGAGGTTACACACGACGGGTA	2.33	2.95	0.625	0.671	1.64	1.53	0.58	1.77	0.623	2.42	2.39	2.29	2.43	0.609	2.16	1.71	0.725	0.629
TCTGCTAGGTCAGTTGGTCATCTAACGAGCTGCC	2.75	3.27	0.685	0.261	0.396	0.316	-0.767	0.721	-0.587	3.47	2.81	2.87	3.99	0.589	1.25	1.63	0.119	-0.506
GCAGACAGGTGAAACGCAGGGAACTCAGGGTGGC	0.902	0.213	0.0548	-0.787	0.0817	-0.255	-0.624	0.127	-0.901	0.545	-0.128	0.193	0.108	-1.09	0.587	0.258	-0.443	-0.619
TCTAGTTGTTCACGGAGGTCACACACGACGGGTA	1.73	2.51	0.302	1.32	2.67	4.27	1.07	4.45	1.31	3.37	4.05	3.97	3.7	1.18	4.36	3.39	2.47	3.06
CGTCAAAGTTCAACTAAGCTAACGTAAAGCACGC	0.667	1.69	1.11	1.29	3.28	4.69	4.44	3.82	2.34	5.31	4.31	5.83	6.59	4.75	5.2	2.48	0.187	3.66
